Screening data: PubChem BioAssay, National Center for Advancing Translational Sciences (NCATS)
Compounds with a hit are over-represented: about 7.5% of the library has one in this group of screens.
FLuc counter: counter-screen for miR-21 project: firefly luciferase inhibitors or activators; purified FLuc, Km substrates, luminescence inhibition; 360,000 compounds, 6.9% hits; AID 588342; Potency, µM (top dose mostly 57.5 µM), for the others: top-dose activity change, negative = inhibition, most hits filed as inhibitors;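 further: plate controls were vehicle for no effect and reference inhibitor for full effect; nearly all actives have a fitted effect of over 55% in size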
Target sequence (P08659 whole entry, looked up): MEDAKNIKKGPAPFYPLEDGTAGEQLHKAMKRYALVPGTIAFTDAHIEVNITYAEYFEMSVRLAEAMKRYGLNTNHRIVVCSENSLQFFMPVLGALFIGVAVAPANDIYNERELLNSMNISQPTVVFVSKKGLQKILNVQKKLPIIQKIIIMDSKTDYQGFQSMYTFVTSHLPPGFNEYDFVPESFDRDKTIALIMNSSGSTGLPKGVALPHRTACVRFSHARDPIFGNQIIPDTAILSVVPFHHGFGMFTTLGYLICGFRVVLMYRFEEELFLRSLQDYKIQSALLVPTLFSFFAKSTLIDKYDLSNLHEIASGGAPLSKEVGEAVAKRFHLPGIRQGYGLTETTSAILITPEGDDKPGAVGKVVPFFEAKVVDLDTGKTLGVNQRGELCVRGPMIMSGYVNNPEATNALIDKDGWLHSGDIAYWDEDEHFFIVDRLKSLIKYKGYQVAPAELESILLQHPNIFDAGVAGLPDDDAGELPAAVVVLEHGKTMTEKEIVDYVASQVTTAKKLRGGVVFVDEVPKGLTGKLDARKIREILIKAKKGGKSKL
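Biochemical qHTS of compounds, final roughly 60 µM downward over six points, against 10 nM purified firefly luciferase using Km concentrations of substrates (10 uM D-luciferin, 10 uM ATP) in Tris acetate pH 7.5 buffer; luminescence output.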
SMN2 splice up: SMN2 splice variant enhancement; HEK293 SMN2-luciferase splicing reporter, luminescence, 30-36 h; Potency, µM (doses to about 46.1 µM), inactives show at the highest dose activity change, positive = activation, usual class: activators; 210,000 compounds, 2.8% hits; AID 1458; further: % of control where 0% means no effect; nearly all actives have a fitted effect of over 55% in size
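qHTS luciferase splicing reporter: luminescence rises when SMN2 exon 7 is included in transfected HEK293 cells. Compound exposure lasted 30-36 h at 37C, with 4.5 mM final sodium butyrate as control, followed by a ONE-Glo read.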
Rab9 promoter act: activates the Rab9 promoter. Huh7 Rab9 promoter-luciferase reporter, luminescence, 24 h. Potency, µM (titrated, usually from 9.22 µM), without a hit: top-dose activation, negative = inhibition, most hits filed as activators. 320,000 compounds, 2.8% hits; further: % of control where 0% means no effect; nearly all actives have a fitted effect of over 60% in size
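Luminescence read-out: Huh7 cells stably expressing Rab9-luciferase, treated 24 h with compound at 37 °C, then lysed with luciferase reagent for 10 min at ambient before reading.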
NPC1 promoter act: activates the NPC1 promoter | Huh7 NPC1 promoter luciferase reporter, 24 h | Potency, µM (top dose mostly 9.22 µM), for the others: at the highest dose activation, actives largely listed as activators | 320,000 compounds, 2.4% hits | AID 485313; further: % of control where 0% means no effect; nearly all actives have a fitted effect of over 60% in size
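Huh7 cells stably carrying NPC1 promoter–luciferase, plated in Opti-MEM with 10% FBS for 2 h, were exposed to compound in DMSO for 24 h at 37 °C; luciferase reagent was added for 10 min and luminescence read.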
ELG1 genotox: genotoxicity induction in ELG1-luciferase HEK293T cells; HEK293T ELG1-luciferase reporter, luminescence, 16 h; Potency, µM (titrated, usually from 46 µM), without a hit: at the highest dose activity change, positive = activation, actives largely listed as activators; 330,000 compounds, 1.3% hits; further: % of control where 0% means no effect; nearly all actives have a fitted effect of over 60% in size
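Luminescence read-out: rising ELG1-luciferase signal, reflecting elevated ELG1 protein under genetic stress, flags genotoxic compounds. Cells were treated for 16 hr at 37 °C before ONE-Glo detection.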
* = called active by the depositor. The call rests on the fitted dose curve; in most records, active means well fitted curve in the direction sought with a large enough effect; inconclusive means small, poorly fitted or top-dose-only effect, or another doubt; inactive means no such curve, though single readings can be large; an effect the other way counts as inactive or inconclusive. Potency means the concentration at half of the fitted maximal effect.

What do the screens show for `CCN(CC(=O)N1CCN(Cc2ccccc2)CC1)S(=O)(=O)c1ccc(F)cc1`?
FLuc counter: 3.9%; Rab9 promoter act: 0.0%; NPC1 promoter act: -4.6%; ELG1 genotox: -5.5%

How did O=C(Nc1ccncc1)Nc1ccc(Cl)cc1 do in these assays?
FLuc counter: 21.3µM*; Rab9 promoter act: 6.2%; NPC1 promoter act: 21.8%; ELG1 genotox: 14.4%

What do the screens show for `O=C(Nc1ccccc1)N1CCN(c2nc3ccccc3s2)CC1`?
FLuc counter: -13.4%; SMN2 splice up: -38.7%; Rab9 promoter act: -2.5%; NPC1 promoter act: 14.4%; ELG1 genotox: -0.9%

Results for COc1cccc(C(=O)Nc2nnc(-c3ccccc3)s2)c1 ?
FLuc counter: 4.78µM*; Rab9 promoter act: 1.58µM*; NPC1 promoter act: 1.41µM*; ELG1 genotox: inconclusive

What do the screens show for `CCCCCCOc1ccc(C(=O)O)cc1`?
FLuc counter: inconclusive; Rab9 promoter act: 5.0%; NPC1 promoter act: 10.5%; ELG1 genotox: 0.1%

Results for CCc1nc(SCC(=O)N2c3ccccc3Sc3ccccc32)c2ccccc2n1 ?
FLuc counter: -0.4%; SMN2 splice up: -1.5%; Rab9 promoter act: -3.8%; NPC1 promoter act: -0.9%; ELG1 genotox: -9.5%

What do the screens show for `COC(=O)c1cc(NC(=O)Nc2cccc(Cl)c2)ccc1Cl`?
FLuc counter: 30.1µM*; SMN2 splice up: -6.8%; Rab9 promoter act: 8.6%; NPC1 promoter act: 11.6%; ELG1 genotox: -10.3%

How did Cc1[nH]c2ccccc2c1/C=N/NC(=O)CCC(=O)NCc1ccccc1 do in these assays?
FLuc counter: -0.5%; Rab9 promoter act: -3.5%; NPC1 promoter act: -6.2%; ELG1 genotox: -0.1%

How did Clc1ccc(-c2nc(Cc3ccccc3)no2)cc1 do in these assays?
FLuc counter: 12µM*; SMN2 splice up: 0.2%; Rab9 promoter act: inconclusive; NPC1 promoter act: inconclusive; ELG1 genotox: 20.6µM*

Results for Nc1nccc(/C=C/c2c(Cl)cccc2Cl)n1 ?
FLuc counter: inconclusive; Rab9 promoter act: -0.8%; NPC1 promoter act: -0.8%; ELG1 genotox: -0.6%

What do the screens show for `CCOC(=O)c1c(/N=C/N(C)C)sc(/C=N/Nc2ccccc2)c1-c1ccccc1`?
FLuc counter: -3.8%; SMN2 splice up: 2.7%; Rab9 promoter act: -0.2%; NPC1 promoter act: 4.6%; ELG1 genotox: 1.8%

What do the screens show for `O=C(c1cccc(-n2cnnn2)c1)N1CC=C(c2ccccc2)CC1`?
FLuc counter: 2.1%; SMN2 splice up: -1.4%; Rab9 promoter act: -4.9%; NPC1 promoter act: 2.2%; ELG1 genotox: 2.4%

Results for C/C(=N/NC(=O)c1ccc2c(c1)OCO2)c1ccc(Br)s1 ?
FLuc counter: 0.2%; Rab9 promoter act: 3.55µM*; NPC1 promoter act: inconclusive; ELG1 genotox: inconclusive

What do the screens show for `Cc1cc(C)c2c(N)c(C(=O)c3ccc(Br)cc3)oc2n1`?
FLuc counter: inconclusive; Rab9 promoter act: -0.2%; NPC1 promoter act: -1.1%; ELG1 genotox: -3.5%

How did O=S(=O)(NCc1cn2ccccc2n1)c1ccccc1F do in these assays?
FLuc counter: -12.9%; Rab9 promoter act: 9.5%; NPC1 promoter act: -4.4%; ELG1 genotox: 4.0%

How did CCC(=O)Nc1cccc(C(=O)OCC(=O)c2ccccc2Cl)c1 do in these assays?
FLuc counter: 7.57µM*; SMN2 splice up: 26.5%; Rab9 promoter act: inconclusive; NPC1 promoter act: 3.16µM*; ELG1 genotox: inconclusive

Results for COc1cccc([C@@H]2Oc3ccc(Br)cc3C(=O)[C@H]2OC(=O)Nc2ccc(C)c(Br)c2)c1 ?
SMN2 splice up: -3.7%

Results for C=CCSc1cc(C)nc2c(-c3ccccc3)cnn12 ?
FLuc counter: 3.38µM*; Rab9 promoter act: 3.55µM*; NPC1 promoter act: 21.1%; ELG1 genotox: inconclusive

What do the screens show for `Cc1ccc(OCC(=O)N(Cc2ccccc2)C2CCS(=O)(=O)C2)c([N+](=O)[O-])n1` (configuration not stated)?
FLuc counter: -0.9%; Rab9 promoter act: -3.1%; NPC1 promoter act: 0.9%; ELG1 genotox: 3.7%

How did Cc1nn(C)c(C)c1N=Cc1c(O)ccc2ccccc12 do in these assays?
FLuc counter: 13.5µM*; SMN2 splice up: 10.1%; Rab9 promoter act: 15.3%; NPC1 promoter act: -0.3%; ELG1 genotox: -0.7%

How did c1ccc(Cc2nnc3sc(-c4ccc5c(c4)OCCO5)nn23)cc1 do in these assays?
FLuc counter: 13.5µM*; SMN2 splice up: 4.2%; Rab9 promoter act: inconclusive; NPC1 promoter act: 8.9%; ELG1 genotox: inconclusive

What do the screens show for `Cc1ccccc1NC(=S)N/N=C/c1ccc(O)cc1O`?
FLuc counter: 2.39µM*; Rab9 promoter act: 26.3%; NPC1 promoter act: inconclusive; ELG1 genotox: inconclusive

Results for Cc1ccc(NC(=O)c2ccc(NCCCN3CCC(C)CC3)c([N+](=O)[O-])c2)cc1F ?
FLuc counter: -2.1%; SMN2 splice up: -5.9%; Rab9 promoter act: -7.7%; NPC1 promoter act: -10.1%; ELG1 genotox: 3.1%

What do the screens show for `CSc1ccc(CNc2ccc(C)c(C)c2)cc1`?
FLuc counter: 15.1µM*; SMN2 splice up: 8.3%; Rab9 promoter act: inconclusive; NPC1 promoter act: inconclusive; ELG1 genotox: inconclusive

Results for COc1ccc(Cl)cc1NC(=O)C1CCN(S(=O)(=O)c2ccc3c(c2)CCCN3C(=O)C2CCC2)CC1 ?
FLuc counter: 1.7%

Results for CCOC(=O)c1c(C)[nH]c(C(=O)CSc2ccccc2)c1C ?
FLuc counter: 0.536µM*; Rab9 promoter act: 0.398µM*; NPC1 promoter act: 0.562µM*; ELG1 genotox: 0.651µM*

Results for Cc1ccc(C(C)C)c(OCc2ccc(-c3nnco3)cc2)c1 ?
FLuc counter: -2.7%; SMN2 splice up: -2.4%; Rab9 promoter act: 23.5%; NPC1 promoter act: 4.5%; ELG1 genotox: inconclusive

Results for ClC(Cl)c1nnc(-c2ccccc2)c(-c2c[nH]c3ccccc23)n1 ?
FLuc counter: -0.6%; SMN2 splice up: -2.6%; Rab9 promoter act: -8.4%; NPC1 promoter act: -4.5%; ELG1 genotox: 4.0%

How did COC(=O)c1ccc(/C=C2/SC(=S)N(CCC(=O)N3CCOCC3)C2=O)cc1 do in these assays?
FLuc counter: inconclusive; Rab9 promoter act: -10.5%; NPC1 promoter act: -9.5%; ELG1 genotox: -0.2%

What do the screens show for `O=c1c(-c2cc3ccccc3o2)[n+]([O-])c2ccccc2n1OCc1ccccn1`?
FLuc counter: 12µM*; SMN2 splice up: inconclusive; Rab9 promoter act: inconclusive; NPC1 promoter act: inconclusive; ELG1 genotox: inconclusive

What do the screens show for `COc1ccc(-c2cc(C#N)nc(N3CCN(c4ccccc4)CC3)n2)cc1`?
FLuc counter: 7.8%; SMN2 splice up: -45.3%; Rab9 promoter act: 0.3%; NPC1 promoter act: -1.5%; ELG1 genotox: -5.4%
